In the supplement of paper PMC11732987, “Enantioselective OTUD7B fragment discovery through chemoproteomics screening and high-throughput optimisation” (Communications Chemistry, 2025):

Columns and labels:
Experiment in all cases: log2 ratio of Biotin-Ahx-Ub-VS probe labelling (fragment/DMSO); higher = less target engagement (more negative = stronger competition), active = hit call of the paper (q ≤ 0.05, log2 ratio ≤ -1)
Settings in all cases: compound concentration: 200 uM; treatment time: 3 h
USP19 = molecular target: T1, USP19 (UniProt O94966)
T1 sequence (whole entry): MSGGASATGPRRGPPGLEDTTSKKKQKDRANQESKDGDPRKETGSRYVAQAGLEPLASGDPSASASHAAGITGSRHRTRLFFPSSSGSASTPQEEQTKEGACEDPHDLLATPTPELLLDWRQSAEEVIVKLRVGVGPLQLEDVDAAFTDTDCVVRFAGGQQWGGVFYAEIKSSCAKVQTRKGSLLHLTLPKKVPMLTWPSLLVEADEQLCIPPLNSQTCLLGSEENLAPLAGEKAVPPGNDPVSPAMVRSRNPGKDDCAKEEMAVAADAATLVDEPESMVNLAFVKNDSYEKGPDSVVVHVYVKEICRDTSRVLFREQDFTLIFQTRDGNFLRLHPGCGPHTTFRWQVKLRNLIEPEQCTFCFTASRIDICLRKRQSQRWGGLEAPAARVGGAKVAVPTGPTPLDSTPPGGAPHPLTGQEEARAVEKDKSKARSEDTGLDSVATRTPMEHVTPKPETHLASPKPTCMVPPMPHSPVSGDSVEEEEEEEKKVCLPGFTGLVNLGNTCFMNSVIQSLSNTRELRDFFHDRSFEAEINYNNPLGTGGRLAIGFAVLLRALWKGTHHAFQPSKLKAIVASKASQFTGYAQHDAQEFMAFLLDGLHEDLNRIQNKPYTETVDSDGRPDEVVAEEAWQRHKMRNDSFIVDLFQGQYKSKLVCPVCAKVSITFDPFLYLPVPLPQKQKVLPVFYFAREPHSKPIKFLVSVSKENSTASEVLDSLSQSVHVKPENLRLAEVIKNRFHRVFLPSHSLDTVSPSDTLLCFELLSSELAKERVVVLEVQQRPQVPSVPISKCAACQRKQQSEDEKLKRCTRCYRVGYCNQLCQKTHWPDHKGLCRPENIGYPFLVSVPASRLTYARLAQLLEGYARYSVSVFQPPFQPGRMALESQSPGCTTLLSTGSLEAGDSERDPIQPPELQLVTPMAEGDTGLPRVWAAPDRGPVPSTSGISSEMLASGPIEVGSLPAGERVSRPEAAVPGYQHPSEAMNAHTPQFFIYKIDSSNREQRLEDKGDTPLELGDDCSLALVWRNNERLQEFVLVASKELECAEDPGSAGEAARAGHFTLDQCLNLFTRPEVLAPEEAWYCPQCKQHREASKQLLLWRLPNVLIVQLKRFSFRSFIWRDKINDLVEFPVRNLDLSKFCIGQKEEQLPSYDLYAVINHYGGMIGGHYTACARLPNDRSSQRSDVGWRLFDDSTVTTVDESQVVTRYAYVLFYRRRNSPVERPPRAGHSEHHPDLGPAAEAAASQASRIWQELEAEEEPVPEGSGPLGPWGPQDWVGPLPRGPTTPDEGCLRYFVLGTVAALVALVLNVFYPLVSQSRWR
How it was run: (§1)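 Labelling with Biotin-Ahx-Ub-VS (0.5 µM final, 1 h) followed a 3 h triplicate treatment of HEK293T lysate (495 µg per sample, Tris/CHAPS/IGEPAL buffer with protease inhibitors) with fragment at 200 µM or vehicle. Labelled DUBs were NeutrAvidin-enriched, digested with LysC and trypsin, and run by diaPASEF LC-MS/MS. The values, average log2 fragment/vehicle ratios by unpaired t-test, come from global-median-normalised Spectronaut label-free quantities. Proteins with ≥2 unique peptides were used.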

USP24 = USP24 (UniProt Q9UPU5)
Sequence of USP24 (Q9UPU5 whole entry): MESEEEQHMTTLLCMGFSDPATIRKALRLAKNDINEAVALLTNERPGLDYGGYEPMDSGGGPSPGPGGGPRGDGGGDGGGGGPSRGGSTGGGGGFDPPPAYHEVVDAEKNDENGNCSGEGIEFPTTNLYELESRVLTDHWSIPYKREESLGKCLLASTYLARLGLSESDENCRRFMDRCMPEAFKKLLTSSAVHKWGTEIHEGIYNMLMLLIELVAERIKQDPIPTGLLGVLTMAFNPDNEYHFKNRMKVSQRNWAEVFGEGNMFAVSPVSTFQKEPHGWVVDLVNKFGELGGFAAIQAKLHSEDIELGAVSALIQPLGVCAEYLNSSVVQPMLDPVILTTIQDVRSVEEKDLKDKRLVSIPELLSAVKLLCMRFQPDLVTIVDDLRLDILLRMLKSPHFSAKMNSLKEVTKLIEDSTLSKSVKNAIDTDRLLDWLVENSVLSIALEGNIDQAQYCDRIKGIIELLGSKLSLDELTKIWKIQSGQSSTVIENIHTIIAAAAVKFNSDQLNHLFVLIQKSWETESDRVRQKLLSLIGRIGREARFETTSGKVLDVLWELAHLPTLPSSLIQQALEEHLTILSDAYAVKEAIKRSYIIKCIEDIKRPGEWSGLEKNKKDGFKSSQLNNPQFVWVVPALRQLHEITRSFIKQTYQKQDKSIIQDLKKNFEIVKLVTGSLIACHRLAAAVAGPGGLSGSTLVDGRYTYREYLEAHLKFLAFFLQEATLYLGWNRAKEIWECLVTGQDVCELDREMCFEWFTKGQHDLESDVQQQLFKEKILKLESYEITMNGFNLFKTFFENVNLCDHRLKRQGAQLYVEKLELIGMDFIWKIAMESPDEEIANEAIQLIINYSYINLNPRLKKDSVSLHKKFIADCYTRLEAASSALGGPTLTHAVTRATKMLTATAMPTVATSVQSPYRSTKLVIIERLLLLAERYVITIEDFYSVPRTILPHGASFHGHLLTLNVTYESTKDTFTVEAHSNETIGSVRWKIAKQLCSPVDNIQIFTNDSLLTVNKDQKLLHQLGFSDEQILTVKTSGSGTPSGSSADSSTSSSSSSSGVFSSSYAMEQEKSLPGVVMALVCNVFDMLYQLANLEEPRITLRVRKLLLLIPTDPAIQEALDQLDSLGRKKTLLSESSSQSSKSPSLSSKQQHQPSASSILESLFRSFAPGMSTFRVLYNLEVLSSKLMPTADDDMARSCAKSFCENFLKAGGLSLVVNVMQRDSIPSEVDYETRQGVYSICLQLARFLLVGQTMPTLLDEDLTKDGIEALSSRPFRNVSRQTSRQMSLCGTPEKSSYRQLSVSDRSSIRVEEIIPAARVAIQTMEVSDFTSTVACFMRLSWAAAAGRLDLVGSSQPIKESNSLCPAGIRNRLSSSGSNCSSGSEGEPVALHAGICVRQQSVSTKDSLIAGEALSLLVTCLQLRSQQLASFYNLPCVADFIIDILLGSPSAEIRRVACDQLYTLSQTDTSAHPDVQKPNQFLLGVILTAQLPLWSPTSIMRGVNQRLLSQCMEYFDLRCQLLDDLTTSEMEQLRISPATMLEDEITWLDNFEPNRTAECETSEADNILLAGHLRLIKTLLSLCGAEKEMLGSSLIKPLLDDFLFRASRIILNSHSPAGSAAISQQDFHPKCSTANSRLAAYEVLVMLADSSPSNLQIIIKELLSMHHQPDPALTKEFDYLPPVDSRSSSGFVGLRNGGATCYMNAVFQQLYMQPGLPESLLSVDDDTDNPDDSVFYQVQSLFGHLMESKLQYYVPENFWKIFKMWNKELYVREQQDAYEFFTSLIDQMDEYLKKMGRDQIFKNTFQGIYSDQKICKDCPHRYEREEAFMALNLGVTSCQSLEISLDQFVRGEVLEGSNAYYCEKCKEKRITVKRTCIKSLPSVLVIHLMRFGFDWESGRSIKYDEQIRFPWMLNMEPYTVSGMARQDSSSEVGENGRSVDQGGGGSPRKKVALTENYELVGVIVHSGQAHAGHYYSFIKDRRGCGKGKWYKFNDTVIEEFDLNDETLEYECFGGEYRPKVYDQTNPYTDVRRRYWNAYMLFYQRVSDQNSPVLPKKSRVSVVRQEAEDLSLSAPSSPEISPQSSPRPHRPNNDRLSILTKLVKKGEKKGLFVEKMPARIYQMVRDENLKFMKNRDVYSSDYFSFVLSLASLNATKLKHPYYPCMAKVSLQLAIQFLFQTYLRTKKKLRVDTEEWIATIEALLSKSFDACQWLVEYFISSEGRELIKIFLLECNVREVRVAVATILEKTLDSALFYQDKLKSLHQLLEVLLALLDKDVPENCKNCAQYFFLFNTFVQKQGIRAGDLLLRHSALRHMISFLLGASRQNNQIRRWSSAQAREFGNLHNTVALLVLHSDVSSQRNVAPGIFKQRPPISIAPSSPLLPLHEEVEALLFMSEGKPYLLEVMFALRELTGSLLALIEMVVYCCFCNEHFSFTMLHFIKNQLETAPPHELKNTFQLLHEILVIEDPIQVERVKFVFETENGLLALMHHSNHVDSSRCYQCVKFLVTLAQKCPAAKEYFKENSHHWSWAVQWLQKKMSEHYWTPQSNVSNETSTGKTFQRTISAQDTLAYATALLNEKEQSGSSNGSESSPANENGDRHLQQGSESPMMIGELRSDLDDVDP
How it was run: as §1

USP25 = molecular target: T2, USP25 (UniProt Q9UHP3)
T2 sequence (whole entry): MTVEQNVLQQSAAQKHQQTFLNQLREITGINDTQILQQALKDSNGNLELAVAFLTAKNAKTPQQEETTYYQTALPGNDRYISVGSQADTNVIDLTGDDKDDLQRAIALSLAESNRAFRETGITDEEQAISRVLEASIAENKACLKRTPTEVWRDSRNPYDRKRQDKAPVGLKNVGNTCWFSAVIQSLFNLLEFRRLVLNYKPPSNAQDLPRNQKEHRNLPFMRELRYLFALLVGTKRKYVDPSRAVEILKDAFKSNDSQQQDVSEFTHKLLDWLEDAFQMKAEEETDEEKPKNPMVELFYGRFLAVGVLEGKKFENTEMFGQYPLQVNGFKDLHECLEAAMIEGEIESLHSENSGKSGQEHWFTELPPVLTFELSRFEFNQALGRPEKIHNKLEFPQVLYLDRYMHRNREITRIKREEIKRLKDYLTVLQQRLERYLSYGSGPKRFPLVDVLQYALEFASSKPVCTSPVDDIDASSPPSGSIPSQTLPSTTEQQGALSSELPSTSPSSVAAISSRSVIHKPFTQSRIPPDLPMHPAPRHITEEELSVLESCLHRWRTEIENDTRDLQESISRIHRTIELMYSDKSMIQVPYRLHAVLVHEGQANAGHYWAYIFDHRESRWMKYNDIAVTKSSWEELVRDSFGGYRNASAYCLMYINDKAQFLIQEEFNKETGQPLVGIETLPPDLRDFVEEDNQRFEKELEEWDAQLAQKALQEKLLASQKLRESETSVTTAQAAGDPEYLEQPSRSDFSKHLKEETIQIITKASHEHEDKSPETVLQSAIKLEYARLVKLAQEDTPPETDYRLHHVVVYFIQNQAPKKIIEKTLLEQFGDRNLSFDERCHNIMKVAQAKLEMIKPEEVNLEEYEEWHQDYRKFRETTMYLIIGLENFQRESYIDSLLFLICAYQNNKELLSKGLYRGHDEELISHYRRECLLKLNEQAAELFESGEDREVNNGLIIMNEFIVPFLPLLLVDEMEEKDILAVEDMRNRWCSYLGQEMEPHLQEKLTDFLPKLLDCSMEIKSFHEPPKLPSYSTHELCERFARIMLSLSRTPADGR
How it was run: as §1

USP28 = molecular target: T3, USP28 (UniProt Q96RU2)
T3 sequence (whole entry): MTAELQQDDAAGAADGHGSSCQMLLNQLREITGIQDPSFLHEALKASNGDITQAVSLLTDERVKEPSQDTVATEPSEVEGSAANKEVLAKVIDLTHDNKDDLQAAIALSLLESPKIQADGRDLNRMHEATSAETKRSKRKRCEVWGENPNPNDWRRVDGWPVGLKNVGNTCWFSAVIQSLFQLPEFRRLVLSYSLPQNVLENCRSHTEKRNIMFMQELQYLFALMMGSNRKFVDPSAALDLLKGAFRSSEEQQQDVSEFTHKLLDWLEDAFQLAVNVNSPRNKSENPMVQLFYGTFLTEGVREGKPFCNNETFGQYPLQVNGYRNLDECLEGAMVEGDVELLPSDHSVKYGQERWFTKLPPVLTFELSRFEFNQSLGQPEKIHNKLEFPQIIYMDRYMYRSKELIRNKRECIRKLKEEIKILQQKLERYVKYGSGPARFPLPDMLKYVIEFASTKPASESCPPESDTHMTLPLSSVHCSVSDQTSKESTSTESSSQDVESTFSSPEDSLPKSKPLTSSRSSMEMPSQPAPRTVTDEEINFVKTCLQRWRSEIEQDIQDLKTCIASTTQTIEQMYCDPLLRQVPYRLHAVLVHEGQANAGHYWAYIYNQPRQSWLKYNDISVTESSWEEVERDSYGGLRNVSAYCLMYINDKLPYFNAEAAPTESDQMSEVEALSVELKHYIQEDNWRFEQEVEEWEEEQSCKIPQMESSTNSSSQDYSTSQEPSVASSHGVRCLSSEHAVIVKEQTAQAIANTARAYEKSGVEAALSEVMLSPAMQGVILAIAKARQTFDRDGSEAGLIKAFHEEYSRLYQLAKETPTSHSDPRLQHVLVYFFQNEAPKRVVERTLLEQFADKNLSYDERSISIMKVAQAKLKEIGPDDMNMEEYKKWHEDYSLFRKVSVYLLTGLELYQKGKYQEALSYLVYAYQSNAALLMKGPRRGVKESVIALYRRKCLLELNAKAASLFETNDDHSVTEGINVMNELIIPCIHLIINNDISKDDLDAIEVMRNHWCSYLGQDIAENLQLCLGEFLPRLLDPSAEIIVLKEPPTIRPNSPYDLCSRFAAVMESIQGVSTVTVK
How it was run: as §1

Measured: log2 ratio of Biotin-Ahx-Ub-VS probe labelling

CC(NC(=O)CCl)c1noc(Cc2ccccc2)n1 (centres undefined)
inactive: USP19 -0.307 | USP24 -0.498 | USP25 -0.593 | USP28 -0.789
